Screens (PubChem)
The list is not random: actives were taken first. Their share in the collection is about 1.9%.
PGE2 EP2 inh – inhibitors of human EP2 prostaglandin E2 receptor. P43116. C6 glioma cells expressing human EP2, cAMP TR-FRET; cells stimulated with saturating PGE2. inhibition, % at 25 µM. actives 0.52% (n = 260,000). AID 1422;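 active means percent inhibition above 40 after rounding to a whole number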;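 further: rat C6 glioma host cells with rolipram phosphodiesterase inhibitor present; the protocol text gives 20 µM as final concentration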
Target sequence (P43116 whole entry, looked up): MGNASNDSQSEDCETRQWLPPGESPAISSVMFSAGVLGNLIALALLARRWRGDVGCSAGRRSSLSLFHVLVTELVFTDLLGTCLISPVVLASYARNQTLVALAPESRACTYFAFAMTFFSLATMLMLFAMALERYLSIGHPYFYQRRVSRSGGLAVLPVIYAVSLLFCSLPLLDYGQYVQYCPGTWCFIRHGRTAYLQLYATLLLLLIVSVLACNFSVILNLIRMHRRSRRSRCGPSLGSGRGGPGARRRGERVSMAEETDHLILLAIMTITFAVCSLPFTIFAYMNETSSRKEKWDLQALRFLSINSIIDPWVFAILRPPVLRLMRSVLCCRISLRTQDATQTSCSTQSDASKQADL
EP2 mod – modulates human prostaglandin E2 receptor EP2 signaling | P43116 | EP2-expressing cells, cAMP HTRF FRET, PGE2 co-stimulation | induction, % at 25 µM | actives 0.83% (n = 260,000);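 active means compounds whose cAMP rise, as percent of the full-agonist control response, exceeds 60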;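 further: rat C6 glioma line stably carrying human EP2 under a CMV promoter; the protocol text gives 20 µM as final concentration; 100% = response of wells given 1 µM PGE2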
Furin inh – human furin inhibition; P09958; purified furin, fluorogenic substrate cleavage; inhibition, % at 20 µM or 30 µM; actives 0.061% (n = 220,000); AID 463115; in the data active means inhibition above about 25%
HMGR II inh – blocks class II HMG-CoA reductase of Enterococcus faecalis. AID 1066. inhibition, % at 10 µM. purified E. faecalis HMGR, NADPH absorbance 340 nm kinetic. actives 0.41% (n = 190,000);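 active means inhibition above a set limit, the median over all tested compounds plus 3 SD, cut at about 9.5% in these data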;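 further: enzyme runs in reverse so mevalonate oxidation gives rising NADPH absorbance; 0% = complete reaction with DMSO and 100% = background rate lacking mevalonate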
m-calpain inh – calpain II (pig) inhibition | inhibition, % at 16 µM | purified calpain II, fluorogenic peptide substrate, 30 min | AID 1236 | actives 0.37% (n = 220,000);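 active means inhibition above about 50%, limit read from the data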
Numbers without * were called inactive; x = no result given; ! = not active in a repeat.

SMILES	PGE2 EP2 inh	EP2 mod	Furin inh	HMGR II inh	m-calpain inh
COCCCNC(CC(=O)Nc1ccccc1C(=O)OC)C(=O)O (stereo not drawn)	x	x	28.1*	x	x
CN(C)C(=O)CN1C(=O)N2CCN=C2c2ccccc21	5.2	-19.8	x	x	x
COc1ccc(NC(=O)CSc2nncn2C)cc1OC	-0.4	21.4	26.9*	-2.7	-12.6
O=C1CC(=O)N(Cc2ccco2)C(=S)N1	8.7	2.6	-21.7	21.2*	-113.7
O=C(O)CCC(=O)NC(c1ccccc1)c1ccccc1	6.5	37.2	-20.7	14.0*	-26.7
Cc1c(C(=O)N2CCN(c3ccccn3)CC2)sc2ncnc(N3CCOCC3)c12	5.6	0.7	-22.7	-3.4	12.9
COc1ccc(N2C(=O)CC(N3CCN(S(=O)(=O)c4ccc(Cl)cc4)CC3)C2=O)cc1 (stereo not drawn)	7.2	-14.5	-30.1	9.6*	-18.9
C=CCN1C(=O)C2C(C(=O)NC3CCCCC3C)C3(C)C=CC2(O3)C1C(=O)NC(C)(C)C (stereo not drawn)	2.4	-2.3	x	x	x
Cc1cc(CN2CCCCC2)c(O)c(CN2CCCCC2)c1	58.7*	30.9	x	x	x
Cc1nn(C)cc1-c1nc2cnccn2c1NCc1cccs1	x	3.7	x	x	x
COc1c(C)cccc1CN1CCC(O)(c2ccc(F)cc2)CC1	6.1	-47.0	x	x	x
COc1cccc(/C=C(/C(=O)OCC(N)=O)c2ccccc2)c1	3.7	-12.1	-4.6	-10.6	31.3
O=C1C(=O)N(CCNCCO)C(c2cccnc2)/C1=C(/O)c1ccccc1 (stereo not drawn)	12.9	-2.3	x	x	x
O=C(CSc1nc(-c2cccs2)cc(C(F)(F)F)n1)Nc1cccc(Cl)c1Cl	9.4	-55.5	x	x	x
CC(=O)Oc1ccc(N2C(=O)C3C4C=CC(CO)(O4)C3C2=O)cc1 (stereo not drawn)	17.1	-0.6	-11.3	-1.9	14.0
Cc1ccc(N=CC2=C(O)CC(C)(C)CC2=O)nc1	14.0	-1.7	17.5	0.8	-7.8
O=C(Cc1ccc(F)cc1)NCCn1nc(-c2cccs2)ccc1=O	7.2	16.9	x	x	x
CCOc1ccc(-n2c(SCC(=O)N(CC)CC)nnc2-c2ccncc2)cc1	8.0	-18.7	x	x	x
Cc1cccc(C(=O)N2CCN(Cc3nc4ccccc4c(=O)[nH]3)CC2)c1	25.6	8.0	x	x	x
Cc1nc(SCc2ccc(O)c([N+](=O)[O-])c2)c([N+](=O)[O-])[nH]1	14.4	-21.9	17.4	x	6.3
O=[N+]([O-])c1ccc(Cl)c(/C=N/Nc2nc(N3CCOCC3)nc(N3CCOCC3)n2)c1	10.7	-22.6	0.6	-4.9	23.1
O=C(Nc1cccc(C(F)(F)F)c1)C1CCN(C(=O)c2cccs2)CC1	3.7	-30.9	x	x	x
O=C(N/N=C/c1cc(Br)cc(Br)c1O)c1cccc(N2CCCC2=O)c1	14.1	-30.5	-29.9	14.3*	-195.3
N#Cc1c(SCC(=O)O)nc(-c2ccccc2)c2c1CCCC2	44.7*	43.4	-23.5	-0.1	-8.6
Cc1ccc(/C(O)=C2/C(=O)C(=O)OC2c2ccc(Cl)cc2)cc1 (stereo not drawn)	34.9	30.6	5.2	-3.0	-4.5
SMILES	PGE2 EP2 inh	EP2 mod	Furin inh	HMGR II inh	m-calpain inh
c1cnc(N2CCN(c3nc4ccccc4n4cnnc34)CC2)nc1	2.7	-15.1	-10.4	3.0	-5.4
CCOc1cccc(CNc2ccc(O)cc2)c1OCc1ccc(Cl)cc1Cl	x	14.5	-1.3	-4.9	67.6*
Cc1nc2ccccn2c1C(=O)N=Nc1c(O)n(CCC(C)C)c2ccccc12	50.7*	-16.0	-4.5	-3.8	-64.7
O=C(Nc1ccc(S(=O)(=O)N2CCCCCC2)cc1)c1ccc(Br)o1	9.1	-23.6	-17.9	-1.3	54.9*
Nc1[nH]nc2nc3ccccc3cc12	4.3	-16.5	1.1	10.1*	-4.5
Cn1cc(/C(Cc2ccccc2)=N\O)c2ccccc21	5.2	63.7*	-17.5	0.1	-7.1
CC1=C/C(=N\OS(=O)(=O)c2ccccc2)C(C)=CC1=O	132.8*	-24.0	-16.6	-0.5	-63.4
CSCCC(NS(=O)(=O)/C=C/c1ccccc1)C(=O)O (stereo not drawn)	9.1	24.9	-36.3	10.3*	-12.3
O=C(Nc1ccc(S(=O)(=O)N2CCOCC2)cc1)c1ccc([N+](=O)[O-])o1	49.1*	-42.9	-6.8	x	2.2
CS(=O)(=O)c1ccc(C(=O)N2CCc3ccccc3C2)cc1	3.4	23.4	-24.6	-10.7	59.5*
COc1cccc(/C=C2/SC(=O)N(C)C2=O)c1OCc1ccc(C(=O)O)cc1	2.6	1.1	-15.4	10.5*	-8.9
Cn1c(=O)c2c(nc(NCCNc3nc4c(c(=O)n(C)c(=O)n4C)n3C)n2C)n(C)c1=O	45.4*	20.5	x	x	x
Cc1cc(SCC(=O)N2CCOCC2)nc(SCC(=O)c2ccccc2)n1	7.3	-27.3	x	x	x
O=C(Cc1cccs1)NC(c1ccccc1)c1ccccc1	4.5	29.5	-27.3	2.9	-12.2
CC(O)CN(Cc1ccc2c(c1)OCO2)Cc1cnn(-c2ccc(F)cc2)c1 (stereo not drawn)	7.7	-77.0	x	x	x
Cc1ccc([N+](=O)[O-])cc1Nc1nc(N2CCOCC2)nc(N2CCOCC2)n1	2.7	7.1	6.0	10.3*	32.7
COc1ccccc1NC(=O)C1CCN(c2nc3ccccc3n2C)CC1	2.7	-25.6	x	x	x
CCCCOC(=O)Cn1c(-c2ccccc2)nc2ccccc2c1=O	5.9	37.4	-25.2	-2.8	12.6
O=C(CN1C(=O)NC2(CCCCC2)C1=O)Nc1cccc(S(=O)(=O)N2CCOCC2)c1	16.3	-11.3	-16.3	x	-2.1
N#Cc1cc([N+](=O)[O-])ccc1NC(=O)COC(=O)C12CC3CC(CC(C3)C1)C2	0.8	-27.0	-22.0	-1.4	53.9*
CCn1c(=O)n(CC(=O)NCc2cccc(OC)c2)c2cccnc21	4.5	-47.6	x	x	x
N=C(N)c1ccc(N=Nc2c(O)ccc3c2[nH]c2ccccc23)cc1	50.6*	-23.1	x	x	x
COc1ccc(N(C(=O)c2ccco2)C(C(=O)NC2CCCCC2)c2ccccc2)cc1 (stereo not drawn)	10.6	61.5*!	-11.0	0.4	-8.0
COC(=O)CCCCCN1C(=O)/C(=C\c2ccncc2)SC1=S	50.7*	-40.2	-17.2	x	15.0
CCCn1c(C)cc(C(=O)COc2ccc(C)nc2[N+](=O)[O-])c1C	4.6	16.2	-11.9	-8.8	8.3
SMILES	PGE2 EP2 inh	EP2 mod	Furin inh	HMGR II inh	m-calpain inh
Cc1ccc(C)c(NC(=O)c2nc(-c3ccccc3)n(-c3ccccc3)n2)c1	-0.8	45.3	-1.6	-7.6	23.6
CCOC(=O)c1c(CN(CC)CC)oc2ccc(OC)cc12	13.2	27.9	-8.7	11.7*	-48.0
COc1ccccc1OCCn1c(=O)sc2ccccc21	6.4	13.1	-10.0	4.5	-12.7
CCCn1c(=O)c(C(=O)Nc2ccccc2C(=O)OC)c(O)c2ccccc21	5.9	62.6*	-16.3	-3.8	-324.8
CNCc1nc2ccccc2[nH]1	7.0	17.1	-22.5	12.5*	-8.1
O=C(COC(=O)C12CC3CC(CC(C3)C1)C2)Nc1ccc([N+](=O)[O-])cc1Br	10.8	39.3	-24.8	3.5	13.7
Cc1ccc2c(Cl)c(C(=O)Nc3ccccc3)sc2c1	9.5	-61.1	x	x	x
CC(C)COP(=O)(OCC(C)C)C(Nc1ccccc1)c1ccc2c(c1)OCO2 (stereo not drawn)	x	0.1	-20.4	-4.5	51.5*
